Mito fusion yeast: inhibitors of mitochondrial division or activators of mitochondrial fusion; S. cerevisiae fusion-defective mutant growth rescue, CellTiterGlo 48 h; Potency, µM (highest dose often 46.1 µM), most hits filed as activators; 320,000 tested, 0.23% active; further: nearly all actives have a fitted effect of over 45% in size
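Yeast fusion mutant, YPEG (non-fermentable carbon), compound, 48 h at 37C non-permissive; CellTiterGlo added, 10 min RT, luminescence read. Rescued growth = division inhibition.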
GLS inhibitor: inhibitors of human glutaminase (GLS). O94925. GLS enzymatic activity, qHTS titration. Potency, µM (titrated, usually from 45.5 µM), most hits filed as inhibitors. 410,000 tested, 0.21% active. AID 624170
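Compounds were pin-transferred onto hKGA, after which L-glutamine (1 mM solution) and a detection mix of glutamate oxidase, HRP and Amplex Red were added. Initial and 30 min RT fluorescence reads were collected.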
PLK1 PBD inh: PLK1 (human) polo-box domain binding inhibition; Plk1 PBD binding of FITC phosphopeptide, fluorescence polarization; Potency, µM, most hits filed as inhibitors; 360,000 tested, 2.8% active; AID 720504; further: series mostly up to about 57 µM; nearly all actives have a fitted effect of over 65% in size
PKM2 act: PKM2 (human) enzyme activation; P14618; purified PKM2, Kinase-Glo ATP luminescence, activation; response scale: 0% is enzyme alone, no compound; Potency, µM (titrated, usually from 57.5 µM), hits mostly activators; 260,000 tested, 0.34% active; AID 1631; further: nearly all actives have a fitted effect of over 55% in size
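Kinase-Glo luminescence reports ATP generated from ADP (0.1 mM) and PEP (0.5 mM) by purified hPK-M2 after 1 h at room temperature, pH 7.2 imidazole buffer; intermediate enzyme activity allows detecting inhibitors and activators.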
VDR inh: blocks the human vitamin D receptor; P11473; VDR-SRC2-3 peptide fluorescence polarization, 2 h; Potency, µM, hits mostly inhibitors; 400,000 tested, 0.93% active; AID 504847
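Signal is fluorescence polarization, reporting how far test compounds block the interaction of VDR with the SRC2-3 coregulator peptide after a 2 h room-temperature incubation.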
GCN5L2 inh: blocks human GCN5L2 histone acetyltransferase; Q92830; GCN5L2 HAT assay, ThioGlo1 CoA-SH fluorescence; Potency, µM (top dose mostly 58.9 µM), usual class: inhibitors; 390,000 tested, 0.21% active; AID 504327
Target sequence (Q92830 whole entry, looked up): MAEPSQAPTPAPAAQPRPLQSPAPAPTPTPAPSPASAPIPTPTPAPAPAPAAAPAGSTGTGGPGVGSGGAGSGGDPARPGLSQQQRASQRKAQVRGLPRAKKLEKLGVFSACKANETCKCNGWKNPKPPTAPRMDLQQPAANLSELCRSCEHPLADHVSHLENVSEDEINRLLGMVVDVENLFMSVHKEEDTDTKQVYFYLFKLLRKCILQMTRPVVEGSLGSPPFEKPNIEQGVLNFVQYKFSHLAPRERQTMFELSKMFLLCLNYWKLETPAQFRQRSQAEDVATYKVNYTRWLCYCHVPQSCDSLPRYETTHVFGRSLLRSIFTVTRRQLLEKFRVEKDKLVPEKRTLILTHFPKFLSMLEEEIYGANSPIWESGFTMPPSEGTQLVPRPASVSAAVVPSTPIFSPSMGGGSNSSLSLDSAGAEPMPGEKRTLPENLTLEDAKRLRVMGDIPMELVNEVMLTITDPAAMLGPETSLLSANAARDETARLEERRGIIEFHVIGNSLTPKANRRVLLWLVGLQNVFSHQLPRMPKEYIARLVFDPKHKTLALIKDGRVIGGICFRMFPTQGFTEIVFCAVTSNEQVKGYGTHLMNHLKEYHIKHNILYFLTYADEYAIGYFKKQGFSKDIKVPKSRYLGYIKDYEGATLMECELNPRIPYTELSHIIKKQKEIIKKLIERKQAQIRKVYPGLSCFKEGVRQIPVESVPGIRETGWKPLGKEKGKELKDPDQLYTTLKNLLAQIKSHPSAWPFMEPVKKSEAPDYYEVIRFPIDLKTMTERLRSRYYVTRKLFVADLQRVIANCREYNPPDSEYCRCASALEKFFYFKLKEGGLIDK
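Free CoA generated was detected with ThioGlo1 (50uM) fluorescence at Ex340nm/Em540nm, read immediately and after 20 min at room temperature. Enzyme, 20 nM in HEPES pH 7.5 buffer, saw compounds 15 min before adding 75uM H3(1-25) peptide and 70uM acetyl-CoA.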
USP1 UbRho: validation of human USP1/UAF1 inhibitors. shares compounds with VDR inh. Ub-Rhodamine cleavage, fluorescence kinetic read. Potency, µM (titrated, usually from 56.8 µM), actives largely listed as inhibitors. 50 tested, 50% active. AID 540327
VDR inh confirm: inhibits human vitamin D receptor, primary hit validation | shares compounds with VDR inh | VDR-coactivator inhibition assay, qHTS confirmation | Potency, µM, actives largely listed as inhibitors | 840 tested, 89% active | AID 602199
VDR FP: confirmation of human VDR-coactivator binding inhibitors, fluorescein label; shares compounds with VDR inh; VDR-coactivator binding, fluorescein fluorescence polarization; Potency, µM (series often up to 57.1 µM), usual class: inhibitors; 840 tested, 48% active; AID 602200
VDR bla reporter: inhibits human VDR in beta-lactamase reporter cells; shares compounds with VDR inh; VDR beta-lactamase reporter cells, FRET ratio; cells co-treated with VDR agonist LG190178; Potency, µM (doses to about 46.1 µM), most hits filed as inhibitors; 840 tested, 23% active; AID 602202
VDR viability: cell toxicity, VDR inhibitor hit counter-screen | shares compounds with VDR inh | cytotoxicity counter-screen, cell viability, qHTS | Potency, µM (titrated, usually from 48.3 µM), actives largely listed as cytotoxic | 840 tested, 18% active; further: nearly all actives have a fitted effect of over 75% in size
Large screens that a line does not name were inactive (follow-up assays come after a bar, where shown). Most compounds without a hit are left out; they make up all but 3.4% or so of the library. The call rests on the fitted dose curve; in most records, active means well fitted curve in the direction sought with a large enough effect; inconclusive means small, poorly fitted or top-dose-only effect, or another doubt; inactive means no such curve, though single readings can be large; an effect the other way counts as inactive or inconclusive.

O=C(Nc1ccc(F)cc1)c1nc(S(=O)(=O)Cc2ccccc2)ncc1Cl	PLK1 PBD inh 17µM, VDR inh inconclusive (no result: PKM2 act) | VDR inh confirm 3.5 | VDR FP 2.8µM | VDR bla reporter 3.3µM | VDR viability 19µM
CCCN1CNc2c(c(=O)[nH]c(=S)n2CCc2cccc(C)c2)C1	none (no result: Mito fusion yeast, GLS inhibitor, PLK1 PBD inh, PKM2 act, GCN5L2 inh)
CN1CCN(C(=S)C(=O)Nc2ccc(Br)cc2)CC1	PLK1 PBD inh 2.4µM, VDR inh inconclusive | VDR inh confirm 4 | VDR FP 3.5µM | VDR bla reporter inactive | VDR viability inactive
Cc1ccc(NC(=O)CCCCCC2NC(=O)NC2C)cc1 (stereo unspecified)	none
O=C(Nc1cc(S(=O)(=O)N2CCOCC2)ccc1N1CCCC1)c1ccc(Cl)cc1	PLK1 PBD inh 7.5µM, VDR inh inconclusive, GCN5L2 inh inconclusive (no result: PKM2 act) | VDR inh confirm 13 | VDR FP 7.9µM | VDR bla reporter inactive | VDR viability inconclusive
Cn1cnc(S(=O)(=O)N2CCCCC2c2cc(C(=O)NCc3ccc(F)cc3)no2)c1 (stereo unspecified)	none (no result: Mito fusion yeast, PKM2 act, VDR inh, GCN5L2 inh)
O=c1[nH]c(/C=C\c2cccc(Cl)c2)nc(O)c1[N+](=O)[O-]	VDR inh 28µM | VDR inh confirm 13 | VDR FP inconclusive | VDR bla reporter inactive | VDR viability inactive
COC(=O)[C@@]12CCCCN1[C@H](c1ccc(-c3ccc(F)cc3)c(OC)c1)[C@H]1C(=O)N(C)C(=O)[C@H]12	none (no result: Mito fusion yeast, PKM2 act)
CCC(=O)OCCNc1cc(Sc2nc3ccccc3s2)c2nonc2c1[N+](=O)[O-]	GLS inhibitor inconclusive, PLK1 PBD inh 1.9µM, PKM2 act inconclusive, VDR inh 8.9µM | VDR inh confirm 6.7 | VDR FP 3.2µM | VDR bla reporter 16µM | VDR viability inconclusive
O=c1[nH]c(/C=C/c2ccc(Cl)cc2Cl)c([N+](=O)[O-])c(=O)[nH]1	VDR inh 18µM | VDR inh confirm 4.7 | VDR FP inconclusive | VDR bla reporter inactive | VDR viability inactive
NC(=S)NNc1ccc(Cl)c(Cl)c1	PLK1 PBD inh inconclusive, VDR inh inconclusive
COc1cc(SC)ccc1C(=O)OCC(=O)NCCNC(=O)COC(=O)c1ccc(SC)cc1OC	none
Cc1cc(S(=O)(=O)c2ccc([N+](=O)[O-])cn2)ccc1Br	PLK1 PBD inh inconclusive, VDR inh inconclusive (no result: Mito fusion yeast, PKM2 act, GCN5L2 inh) | VDR inh confirm 2.2 | VDR FP 2.5µM | VDR bla reporter 7.3µM | VDR viability inconclusive
COc1cc(NS(=O)(=O)c2cc3c(cc2C)n(C)c(=O)c(=O)n3C)cc(OC)c1	none (no result: Mito fusion yeast, PLK1 PBD inh, PKM2 act)
OC(CNC1CCCCC1)CON=C1CCSc2c(Cl)cccc21 (stereo unspecified)	none (no result: Mito fusion yeast, PKM2 act, VDR inh, GCN5L2 inh)
CC(C)(Sc1ccc(CCN(CCCCC2CCCCC2)C(=O)NC2CCCCC2)cc1)C(=O)O	PLK1 PBD inh 21µM, VDR inh 40µM, GCN5L2 inh 13µM (no result: PKM2 act) | USP1 UbRho 33µM
